Measurements: PubChem BioAssay AID1159580 (chemical genetic matrix, 2015)
Where “and” joins values, the source holds several entries; their conditions need not be identical. Identical values can stand only once. About 2,000 (36%) of roughly 5,500 compounds were called active. Inconclusive results (about 18%) are left out. Cut-off read from the data, not from the text of the source: active = normalized growth mostly below about 0.91 (no sharp cut-off); inconclusive = no clear call, values can overlap the other calls; inactive = mostly above about 0.92. This is one part of the list.

Assay: chemical genetic growth profiling, strain panel (AID 1159580);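 note: tested at 20 µM; growth read once vehicle control cultures reached saturation at 30 °C; 1 = growth at the plate median or of vehicle wells; lower values mean less growth of the strain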
Conditions: S. cerevisiae deletion strains, growth OD

Measured: normalized growth

O=C(O)c1cc2cc(F)ccc2[nH]1
inactive: locus YAL013W, strain DEP1, stronger effect = lower value 1 | locus YAL021C, strain ccr4, stronger effect = lower value 0.961 | locus YAL026C, strain drs2, stronger effect = lower value 0.992 | locus YAL030W, strain snc1, stronger effect = lower value 0.998 | locus YAL040C, strain CLN3, stronger effect = lower value 0.969 | locus YBL061C, strain skt5, stronger effect = lower value 0.99 | locus YBR009C, strain hhf1, stronger effect = lower value 1.01 | locus YBR021W, strain FUR4, stronger effect = lower value 0.99 | locus YBR023C, strain chs3, stronger effect = lower value 0.996 | locus YBR171W, strain sec66, stronger effect = lower value 0.97 | locus YBR229C, strain ROT2, stronger effect = lower value 0.982 | locus YBR231C, strain swc5, stronger effect = lower value 0.991 | locus YBR279W, strain paf1, stronger effect = lower value 0.976 | locus YCL011C, strain gbp2, stronger effect = lower value 0.975 | locus YCL016C, strain dcc1, stronger effect = lower value 0.994 | locus YCL029C, strain bik1, stronger effect = lower value 1.02 | locus YCL061C, strain MRC1 (second series), stronger effect = lower value 0.99 | locus YCL061C, strain MRC1, stronger effect = lower value 0.971 | locus YCL069W, strain vba3, stronger effect = lower value 0.975 | locus YCR088W, strain abp1, stronger effect = lower value 0.971 | locus YDL005C, strain med2, stronger effect = lower value 0.97 | locus YDL035C, strain GPR1, stronger effect = lower value 1.02 | locus YDL040C, strain nat1, stronger effect = lower value 0.979 | locus YDL074C, strain BRE1, stronger effect = lower value 1.03 | locus YDL101C, strain DUN1, stronger effect = lower value 1.02 | locus YDL134C, strain PPH21, stronger effect = lower value 1.01 | locus YDL185W, strain tfp1, stronger effect = lower value 1.01 | locus YDL192W, strain arf1, stronger effect = lower value 1.02 | locus YDR001C, strain nth1, stronger effect = lower value 0.978 | locus YDR069C, strain doa4, stronger effect = lower value 1 | locus YDR101C, strain arx1, stronger effect = lower value 1.01 | locus YDR137W, strain rgp1, stronger effect = lower value 0.968 | locus YDR150W, strain NUM1, stronger effect = lower value 1.01 | locus YDR159W, strain sac3, stronger effect = lower value 0.995 | locus YDR162C, strain NBP2, stronger effect = lower value 1.02 | locus YDR195W, strain ref2 0.966 | locus YDR297W, strain sur2, stronger effect = lower value 0.975 | locus YDR318W, strain mcm21, stronger effect = lower value 1.02 | locus YDR334W, strain swr1, stronger effect = lower value 0.945 | locus YDR335W, strain msn5, stronger effect = lower value 0.99 | locus YDR388W, stronger effect = lower value 1.01 | locus YDR392W, strain spt3, stronger effect = lower value 0.933 | locus YDR502C, strain sam2, stronger effect = lower value 1.02 | locus YEL003W, strain gim4, stronger effect = lower value 0.978 | locus YEL037C, strain rad23, stronger effect = lower value 0.981 | locus YEL061C, strain CIN8 (second series), stronger effect = lower value 0.979 | locus YEL061C, strain CIN8, stronger effect = lower value 1.01 | locus YER002W, strain NOP16, stronger effect = lower value 0.966 | locus YER015W, strain faa2, stronger effect = lower value 0.981 | locus YER016W, strain bim1, stronger effect = lower value 0.994 | locus YER110C, stronger effect = lower value 1.02 | locus YER111C, strain swi4, stronger effect = lower value 1.01 | locus YER155C, strain BEM2 (second series), stronger effect = lower value 0.993 | locus YER155C, strain BEM2, stronger effect = lower value 1 | locus YER167W, strain BCK2, stronger effect = lower value 1.01 | locus YFR010W, strain ubp6, stronger effect = lower value 0.978 | locus YGL078C, strain dbp3, stronger effect = lower value 1.01 | locus YGL086W, strain mad1, stronger effect = lower value 1.02 | locus YGL167C, strain pmr1, stronger effect = lower value 0.982 | locus YGL173C, strain kem1, stronger effect = lower value 0.987 | locus YGL227W, strain vid30, stronger effect = lower value 0.989 | locus YGL240W, strain doc1, stronger effect = lower value 1.01 | locus YGL248W, strain PDE1, stronger effect = lower value 1.01 | locus YGL253W, strain hxk2, stronger effect = lower value 1 | locus YGR078C, strain PAC10, stronger effect = lower value 0.984 | locus YGR135W, strain pre9, stronger effect = lower value 1.02 | locus YGR229C, strain SMI1, stronger effect = lower value 1.01 | locus YGR252W, strain gcn5, stronger effect = lower value 1.03 | locus YHR013C, strain ard1, stronger effect = lower value 0.99 | locus YHR027C, strain rpn1, stronger effect = lower value 0.977 | locus YHR030C, strain SLT2, stronger effect = lower value 1.01 and 1.02 | locus YHR079C, strain IRE1 (second series), stronger effect = lower value 1.02 | locus YHR079C, strain IRE1, stronger effect = lower value 0.988 | locus YHR094C, strain hxt1, stronger effect = lower value 1.02 | locus YHR129C, strain ARP1, stronger effect = lower value 1 | locus YHR142W, strain chs7, stronger effect = lower value 0.949 | locus YHR200W, strain rpn10, stronger effect = lower value 1.03 | locus YIL066C, strain RNR3, stronger effect = lower value 1.01 | locus YIL073C, strain SPO22, stronger effect = lower value 1.09 | locus YIL125W, strain kgd1, stronger effect = lower value 1.01 | locus YIR030C, strain dcg1, stronger effect = lower value 1.02 | locus YJL092W, strain hpr5, stronger effect = lower value 0.968 | locus YJL095W, strain BCK1 (second series), stronger effect = lower value 0.987 | locus YJL095W, strain BCK1, stronger effect = lower value 1.01 and 0.997 | locus YJL115W, strain asf1, stronger effect = lower value 0.962 | locus YJL129C, strain trk1, stronger effect = lower value 0.979 | locus YJL134W, strain LCB3, stronger effect = lower value 1.01 | locus YJL154C, strain vps35, stronger effect = lower value 0.967 | locus YJL164C, strain tpk1, stronger effect = lower value 0.972 | locus YJL166W, strain qcr8, stronger effect = lower value 1 | locus YJL168C, strain set2, stronger effect = lower value 1.02 | locus YJL187C, strain SWE1 (second series), stronger effect = lower value 1.01 | locus YJL187C, strain SWE1, stronger effect = lower value 0.981 | locus YJR043C, strain POL32, stronger effect = lower value 1.01 | locus YJR066W, strain TOR1, stronger effect = lower value 0.93
